According to PubChem BioAssay:
Activity calls are given as the source filed them.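 The calls were made as follows, unless noted: active = inhibition above 20% together with a positive visual image hit; inconclusive = visual image hit but inhibition not above 20%; inactive = no visual image hit.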

Experiments:
[1] = inhibitors of TNFa-induced NFkB p65 translocation, primary screen, imaging, HUVEC, MLSMR starter and 10KST1 sets (AID 438); conditions: HUVEC TNFa-induced p65 nuclear translocation; cell count: measured here: nuclei count (cytotoxicity indicator), at 2.08 µM; inhibition: at 2 µM, stronger effect = higher value, 0% TNFa-plus-vehicle, 100% no-TNFa wells;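 also: compound added about 3h40 before a 20 min TNFalpha stimulation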;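 as to inhibition: signal is the nuclear over cytoplasmic p65 intensity ratio per well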
[2] = inhibitors of mutant huntingtin aggregation, primary screen, imaging, exon1htt(103Q)mCFP cells, high-content imaging (AID 483;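 active = visual image review flags a hit and inhibition of aggregation exceeds 20%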;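 also: compound exposure lasted 3 days before fixation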;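 as to nuclei count: percent of the per-plate median nuclei count of sample wells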); conditions: exon1htt(103Q)mCFP cell line, aggregate imaging, at 2 µM; inhibition of aggregation: stronger effect = higher value; nuclei count: measured here: cell count, toxicity
[3] = inhibitors of E-selectin induction by TNFa, primary screen, imaging, HUVEC, immunofluorescence, MLSMR starter and 10KST1 sets (AID 487;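 active = visually confirmed hit in the image check and inhibition above 20%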;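 as to inhibition: signal is fraction of cell area covered by stained E-selectin grains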;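 as to nuclei count: 100% = median nuclei count of all wells on the same plate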); conditions: HUVEC TNFalpha-induced E-selectin immunofluorescence imaging, at 2 µM; inhibition: stronger effect = higher value; nuclei count: measured here: cell number, toxicity
[4] = target: Voltage-gated potassium channel subunit beta-2 (Rattus norvegicus) (UniProt P62483); assay: KvBeta enzyme negative modulators, primary screen, biochemical, NADPH fluorescence (AID 622;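 active = fluorescence slope higher than the sample average by over 3 SD, cut at about -0.22 in these data, passing the limit was not always enough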;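 also: slope of raw intensity against log time taken from 70 to 1610 s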); conditions: recombinant KvBeta, 4-cyanobenzaldehyde reduction, at 10 µM, stronger effect = higher value
Sequence of Voltage-gated potassium channel subunit beta-2 (Rattus norvegicus) (P62483 whole entry, looked up): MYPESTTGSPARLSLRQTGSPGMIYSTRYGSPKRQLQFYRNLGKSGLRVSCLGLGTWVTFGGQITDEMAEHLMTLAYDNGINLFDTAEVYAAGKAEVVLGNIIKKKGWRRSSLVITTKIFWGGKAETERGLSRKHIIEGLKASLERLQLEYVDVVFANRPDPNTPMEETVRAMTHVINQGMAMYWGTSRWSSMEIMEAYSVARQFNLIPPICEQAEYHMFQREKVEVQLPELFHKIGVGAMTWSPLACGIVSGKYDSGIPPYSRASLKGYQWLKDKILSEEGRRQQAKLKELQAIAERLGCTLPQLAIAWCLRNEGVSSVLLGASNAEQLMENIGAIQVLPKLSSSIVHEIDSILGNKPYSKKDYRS

[5] = target: Voltage-gated potassium channel subunit beta-2 (Rattus norvegicus) (UniProt P62483); assay: KvBeta positive modulators, primary screen, biochemical, NADPH fluorescence (AID 623;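 active = NADPH fluorescence slope more negative than the mean of all samples by about 3 SD, 99.7% confidence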;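 also: fluorescence intensity change per second fitted from 20 to 320 s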); conditions: Recombinant KvBeta, NADPH fluorescence decrease slope, 10 min; at 10 µM; stronger effect = lower value
[6] = target: Alpha-2C adrenergic receptor (Homo sapiens) (UniProt P18825); assay: modulators of alpha2C/GIRK thallium flux, primary screen, cell-based, HEK293 alpha2C/GIRK1/2 (AID 624;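 active = fluorescence slope after compound addition differing from the mean of all screened samples at 99.7% confidence, in either direction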;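 also: slope of fluorescence ratio to pre-addition baseline per second over 15 to 24 s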); conditions: thallium flux BTC fluorescence, at 10 µM, actives lie on both sides
Sequence of Alpha-2C adrenergic receptor (Homo sapiens) (P18825 whole entry, looked up): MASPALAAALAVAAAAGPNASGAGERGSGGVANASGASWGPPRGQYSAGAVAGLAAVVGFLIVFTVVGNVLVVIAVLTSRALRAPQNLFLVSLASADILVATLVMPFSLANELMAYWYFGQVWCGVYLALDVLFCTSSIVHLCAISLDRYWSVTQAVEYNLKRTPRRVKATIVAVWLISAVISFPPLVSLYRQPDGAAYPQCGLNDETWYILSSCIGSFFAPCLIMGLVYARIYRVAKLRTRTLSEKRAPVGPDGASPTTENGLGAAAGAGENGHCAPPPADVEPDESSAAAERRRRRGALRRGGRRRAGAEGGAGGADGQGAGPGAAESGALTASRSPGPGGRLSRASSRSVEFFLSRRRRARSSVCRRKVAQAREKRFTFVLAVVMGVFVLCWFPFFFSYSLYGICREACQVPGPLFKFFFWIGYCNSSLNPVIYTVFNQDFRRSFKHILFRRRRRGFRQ

[7] = inhibitors of Sendai virus-induced IRF3 signaling, primary screen, TLR/RLR signaling modifier project, cell-based, Sendai virus stimulus, luciferase, 10K MLSCN set (AID 602276;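 active = inhibition at or above 50% at 10 µM; inactive = inhibition below 50%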;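 also: firefly luciferase from ISG56 promoter only with Renilla not read in this screen; 0% = Sendai virus plus DMSO and 100% = medium plus DMSO without virus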); conditions: HEK293 RL24 IRF3 luciferase reporter, at 10 µM, stronger effect = higher value
[8] = inhibitors of poly I:C-induced TLR3 signaling, primary screen, cell-based, poly I:C stimulus, luciferase, 10K MLSCN set (AID 602277;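 active = inhibition of the reporter signal at or above 50%; inactive = inhibition below 50%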); conditions: HEK293-TLR3 RL24 IRF3 luciferase reporter, at 10 µM, stronger effect = higher value

Compound | cell count [1] | inhibition [1] | inhibition of aggregation [2] | nuclei count [2] [%] | inhibition [3] | nuclei count [3] [%] | fluorescence slope [4] | NADPH fluorescence slope [5] | slope [6] | inhibition [7] | inhibition [8]
Cc1noc(C)c1S(=O)(=O)N1CCN(Cc2ccc3c(c2)OCO3)CC1 | 730 | 2.5% (inactive) | 0.3% (inactive) | 106 | -16.7% (inactive) | 117 | -0.542 (inactive) | -2e-05 (inactive) | 0.00533 (inactive) | 4.24% (inactive) | 18.3% (inactive)
CN(C)c1oc(-c2ccccc2Cl)nc1C#N | 302 | 4.3% (inactive) | -4.3% (inactive) | 90.7 | 6% (inactive) | 109 | -0.433 (inactive) | -0.000102 (inactive) | 0.00458 (inactive) | 6.71% (inactive) | -0.158% (inactive)
CN(Cc1ccco1)C(=O)Cn1c(=O)oc2cc(S(=O)(=O)NCc3ccccc3)ccc21 | 924 | 2.8% (inactive) | 20.1% (inactive) | 104 | -17.8% (inactive) | 96.6 | -0.55 (inactive) | 2.5e-05 (inactive) | 0.00749 (inactive) | 13.5% (inactive) | 10.8% (inactive)
COc1cc(C(=O)Nc2cccc(-c3nc4cc(C)ccc4o3)c2)cc(OC)c1OC | 507 | 7% (inactive) | -1.2% (inactive) | 90.7 | -126% (inactive) | 126 | -0.582 (inactive) | -3.2e-05 (inactive) | 0.0093 (inactive) | 0.465% (inactive) | -22.5% (inactive)
O=S(=O)(Nc1cccnc1)c1cc(Cl)ccc1Cl | 395 | 2.5% (inactive) | 6.1% (inactive) | 99.9 | 26.2% (inactive) | 115 | -0.286 (inactive) | 2e-06 (inactive) | 0.00524 (inactive) | 23.6% (inactive) | 7.22% (inactive)
CCOc1ccc(OCC)c(NC(=O)C2CCN(c3ncccn3)CC2)c1 | 588 | -14.2% (inactive) | 10.9% (inactive) | 103 | -43.7% (inactive) | 113 | -0.421 (inactive) | -5.1e-05 (inactive) | 0.0054 (inactive) | 8.17% (inactive) | 11.1% (inactive)
COCCNC(=O)C(c1ccc(C)o1)N(Cc1ccc(OC)cc1)C(=O)Cn1nnc2ccccc21 (stereo not drawn) | 249 | 7% (inactive) | -3.6% (inactive) | 93.1 | 25.3% (inactive) | 82.9 | -0.648 (inactive) | -1.9e-05 (inactive) | 0.00364 (inactive) | 10.1% (inactive) | 6.31% (inactive)
Cc1ccc(N2C(=O)c3ccccc3C2O)nc1 (stereo not drawn) | 627 | 0.8% (inactive) | -27.7% (inactive) | 117 | -15.9% (inactive) | 117 | -0.587 (inactive) | -2.2e-05 (inactive) | 0.00652 (inactive) | 48.3% (inactive) | 41.4% (inactive)
COc1ccccc1C(=O)Nc1ccc(S(=O)(=O)N2CCCC2)cc1 | 676 | 2.2% (inactive) | 7.3% (inactive) | 114 | -22.4% (inactive) | 108 | -0.584 (inactive) | -2.5e-05 (inactive) | 0.0037 (inactive) | 8.65% (inactive) | -0.301% (inactive)
CCS(=O)(=O)c1nc2ccccc2n1Cc1ccccc1Cl | 689 | -1.1% (inactive) | -10.2% (inactive) | 115 | -31.4% (inactive) | 109 | -0.542 (inactive) | -5.8e-06 (inactive) | 0.0072 (inactive) | -0.827% (inactive) | 18.9% (inactive)
CCOC(=O)c1csc(NC(=O)C2CCCCC2)n1 | 706 | -18.4% (inactive) | -10% (inactive) | 90.2 | -4.9% (inactive) | 94.6 | -0.419 (inactive) | -0.000101 (inactive) | 0.00464 (inactive) | -47.3% (inactive) | -124% (inactive)
CC(=O)N1CCN=C1SCc1c(F)cccc1Cl | 509 | 9.8% (inactive) | -12.4% (inactive) | 110 | 9.3% (inactive) | 93.3 | -0.626 (inactive) | 1.8e-05 (inactive) | 0.00565 (inactive) | -11.7% (inactive) | 4.78% (inactive)
O=C(O)C1CC=CCC1C(=O)Nc1cccc(C(=O)N2CCCCC2)c1 (stereo not drawn) | 419 | 6.1% (inactive) | -11.9% (inactive) | 109 | -158% (inactive) | 115 | -0.427 (inactive) | -4.3e-05 (inactive) | 0.00595 (inactive) | 0.562% (inactive) | -0.512% (inactive)
COCCNC(=O)c1snc2ccc(Cl)cc12 | 375 | 6.7% (inactive) | 4.9% (inactive) | 89.8 | -175% (inactive) | 97.3 | -0.563 (inactive) | 3.8e-05 (inactive) | 0.00546 (inactive) | -23.6% (inactive) | -62.4% (inactive)
Cc1nnc(SCC(=O)N2CCN(S(=O)(=O)c3ccccc3)CC2)[nH]c1=O | 711 | 9.4% (inactive) | 7.1% (inactive) | 103 | -39.5% (inactive) | 127 | -0.509 (inactive) | -6e-05 (inactive) | 0.00552 (inactive) | 3.92% (inactive) | 13.4% (inactive)
O=c1c2[nH]c3ccccc3c2ncn1CCCn1ccnc1 | 717 | -0.2% (inactive) | -4.9% (inactive) | 99.9 | -21.4% (inactive) | 111 | -0.42 (inactive) | 3.1e-06 (inactive) | 0.00409 (inactive) | 26.3% (inactive) | 50.7% (active)
COCCn1c(SCC(=O)Nc2ccc3c(c2)OCCO3)nc2c(c1=O)SC(C)C2 (stereo not drawn) | 715 | -4.4% (inactive) | -19.9% (inactive) | 106 | -36.9% (inactive) | 116 | -0.413 (inactive) | 3.3e-05 (inactive) | 0.00496 (inactive) | -10.2% (inactive) | -0.542% (inactive)
CCN1CCN(c2ncnc3c2oc2nc(C)c4c(c23)CC(C)(C)OC4)CC1 | 476 | -2.9% (inactive) | 0.7% (inactive) | 102 | -35.5% (inactive) | 116 | -0.472 (inactive) | -2.5e-05 (inactive) | 0.00388 (inactive) | -6.53% (inactive) | 30.5% (inactive)
Cc1ccc(-c2cc(C(F)F)nc(NCC3CCCO3)n2)cc1 (stereo not drawn) | 647 | 1.4% (inactive) | 15.9% (inactive) | 87.5 | -135% (inactive) | 128 | -0.524 (inactive) | 1.3e-05 (inactive) | 0.00547 (inactive) | -25.4% (inactive) | -60.9% (inactive)
COc1ccccc1-c1nnc(SCc2ccccn2)n1C | 307 | 7.6% (inactive) | -5.8% (inactive) | 97.6 | -25.6% (inactive) | 104 | -0.581 (inactive) | 0.000106 (inactive) | 0.0056 (inactive) | -14.7% (inactive) | -10.3% (inactive)
CC(NC(=O)C1CC1)C(c1cccs1)N1CCN(c2ccccc2)CC1 (stereo not drawn) | 884 | 4.2% (inactive) | -7.2% (inactive) | 100 | -17.3% (inactive) | 116 | -0.495 (inactive) | -3e-05 (inactive) | 0.00607 (inactive) | 6.3% (inactive) | 23.6% (inactive)
CCCCn1c(=O)[nH]c(=O)c2c1nc(-c1ccncc1)n2CCOC | 542 | -15.4% (inactive) | -7.3% (inactive) | 107 | -19.9% (inactive) | 138 | -0.446 (inactive) | -4.3e-05 (inactive) | 0.00406 (inactive) | 0.301% (inactive) | 33.4% (inactive)
CCc1cc2c(=O)n(C(C)C(=O)OC3CCCCC3)cnc2s1 (stereo not drawn) | 561 | 0% (inactive) | 32% (inactive) | 114 | -73.8% (inactive) | 103 | -0.486 (inactive) | -3.4e-05 (inactive) | 0.00382 (inactive) | -49.6% (inactive) | -101% (inactive)
O=C(Nc1ccc2c(c1)OCCO2)C1CCCN1S(=O)(=O)c1cccc2cccnc12 (stereo not drawn) | 743 | 4.4% (inactive) | 4.5% (inactive) | 128 | -42.2% (inactive) | 106 | -0.537 (inactive) | -4.4e-05 (inactive) | 0.00567 (inactive) | 3.98% (inactive) | 22.9% (inactive)
CC(C)(C)C1CCc2[nH]nc(C(=O)O)c2C1 (stereo not drawn) | 814 | -2.8% (inactive) | 0% (inactive) | 104 | 2% (inactive) | 121 | -0.607 (inactive) | 1.9e-05 (inactive) | 0.00808 (inactive) | 12.4% (inactive) | 16% (inactive)
Nc1ncnc2nc(Sc3ccc(Cl)cc3)[nH]c12 | 645 | -8.5% (inactive) | -5.4% (inactive) | 108 | -12.5% (inactive) | 108 | -0.555 (inactive) | -6.5e-06 (inactive) | 0.00627 (inactive) | 10.1% (inactive) | 12.5% (inactive)
COc1ccc2oc(=O)c(C(=O)N3CCN(c4ccccc4F)CC3)cc2c1 | 365 | -0.4% (inactive) | -3.7% (inactive) | 95.9 | -15.2% (inactive) | 109 | -0.335 (inactive) | 2.4e-05 (inactive) | 0.00535 (inactive) | 16.3% (inactive) | 21.2% (inactive)
CSC1=NCCN1C(=O)c1ccc(S(=O)(=O)N2CCCC2)cc1 | 611 | 0.8% (inactive) | 9.6% (inactive) | 107 | -7.2% (inactive) | 105 | -0.592 (inactive) | -1.6e-05 (inactive) | 0.00671 (inactive) | 11.2% (inactive) | 33.2% (inactive)
